In the supplement of paper PMC10646978:
± gives the standard deviation.

What was measured:
Conditions in all cases: modulator concentration 10 µM
[1] = system: RAW-Dual (murine macrophage reporter line); assay: NF-kB reporter (SEAP) activity fold change vs agonist alone; higher = enhanced NF-kB activity
Outline: (§1)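 Compound reached 10 μM final in each well by pin transfer, onto RAW-Dual murine macrophage reporter cells seeded at 50 000 per well in 384-well plates. After 1 hour at 37 °C, the cells were stimulated overnight with a PRR agonist. SEAP in the supernatant was read with QUANTI-Blue at 620 nm absorbance for NF-κB, and Lucia luciferase was read with QUANTI-Luc luminescence for IRF. Each signal was turned into fold change against the mean agonist-only control on the same plate, and two replicate plates were averaged with propagated errors.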

[2] = system: RAW-Dual (murine macrophage reporter line); assay: IRF reporter (Lucia luciferase) activity fold change vs agonist alone; higher = enhanced IRF activity
Outline: as §1

[3] = system: RAW-Dual (murine macrophage reporter line); assay: viability score (confluency relative to resting cells, overnight) (fraction); higher = more viable, active = viable (0.7 or more)
Outline: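 Overnight exposure to 10 μM final compound was carried out on RAW-Dual macrophages in 384-well plates. IncuCyte software generated two confluency masks over all wells imaged with IncuCyte. The viability score gives confluency in relation to resting cells. A compound met the cutoff if each mask exceeded 70% of resting cells.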

[4] = agonist: CpG ODN 1826 0.5 ug/mL

SMILES	NF-kB reporter [1, 4]	NF-kB reporter ([1]; agonist: LPS 0.1 ug/mL)	NF-kB reporter ([1]; agonist: MPLA […])	IRF reporter ([2]; agonist: 3'3'-cGAMP 10 ug/mL)	IRF reporter ([2]; agonist: LPS 0.1 ug/mL)	IRF reporter ([2]; agonist: MPLA […])	viability score [3]
Cc1ccc(OCCCOc2cccc3cccnc23)c(Br)c1	0.998 ± 0.071	1.01 ± 0.078	1.01 ± 0.027	0.829 ± 0.053	0.935 ± 0.13	0.981 ± 0.21	0.998 (active)
CC(Oc1ccccc1)C(=O)NC1CC(C)(C)NC(C)(C)C1 (stereo unspecified)	0.76 ± 0.059	0.966 ± 0.085	1.06 ± 0.1	0.993 ± 0.045	1.26 ± 0.079	1.35 ± 0.14	1.02 (active)
O=C(O)c1ccc(NCn2nnc3ccccc32)cc1	1.05 ± 0.1	0.928 ± 0.12	1.03 ± 0.097	1 ± 0.032	1.37 ± 0.27	1.51 ± 0.23	1 (active)
O=C1CSC(=S)N1N=Cc1ccc(O)c([N+](=O)[O-])c1	0.956 ± 0.091	1.1 ± 0.11	0.97 ± 0.084	1.04 ± 0.027	1.75 ± 0.36	1.1 ± 0.17	0.994 (active)
COc1ccc(CNCc2ccc3ccccc3c2)c(OC)c1	0.163 ± 0.026	1.08 ± 0.09	1.79 ± 0.56	0.644 ± 0.046	1.74 ± 0.38	2.05 ± 0.59	0.688 (inactive)
CSc1nnc(CSc2nc(C)cc(C)n2)n1-c1cccc(C(F)(F)F)c1	0.958 ± 0.041	0.862 ± 0.071	1.17 ± 0.07	0.961 ± 0.053	1.36 ± 0.34	1.37 ± 0.44	0.953 (active)
O=[N+]([O-])c1ccc(C=CC=Nc2ccc(-c3nc4ccccc4s3)c(O)c2)cc1	0.813 ± 0.06	1.04 ± 0.067	0.971 ± 0.034	0.746 ± 0.042	0.973 ± 0.082	0.946 ± 0.079	0.994 (active)
Cc1nc2n(c(=O)c1CCN1CCC(c3noc4cc(F)ccc34)CC1)CCCC2O (stereo unspecified)	1.11 ± 0.27	1.14 ± 0.071	0.997 ± 0.11	0.902 ± 0.038	1.26 ± 0.14	1.14 ± 0.11	1 (active)
COc1ccc(CCNc2nnc(Cc3ccc(Cl)cc3)c(=O)[nH]2)cc1OC	0.928 ± 0.068	1.1 ± 0.089	0.877 ± 0.11	0.977 ± 0.05	1.07 ± 0.065	1.04 ± 0.08	1.02 (active)
O=c1cc(O)c(Cl)c[nH]1	0.953 ± 0.11	0.952 ± 0.15	1 ± 0.052	1.01 ± 0.12	0.925 ± 0.033	0.839 ± 0.13	0.996 (active)
COCCOC(=O)C1=C(C)NC(=S)NC1c1ccccc1OC (stereo unspecified)	1.03 ± 0.098	0.995 ± 0.056	0.956 ± 0.11	0.964 ± 0.039	1.38 ± 0.095	1.19 ± 0.22	1.01 (active)
Brc1ccc(C(Cc2ccccc2)Nc2ccccn2)cc1 (stereo unspecified)	0.255 ± 0.014	1.07 ± 0.071	0.929 ± 0.084	1.27 ± 0.042	1.75 ± 0.12	1.28 ± 0.12	0.959 (active)
CCOP(C)(=O)C(c1ccccc1)N(C)S(C)(=O)=O (stereo unspecified)	1.01 ± 0.089	1.04 ± 0.058	1.03 ± 0.062	1.03 ± 0.046	1.66 ± 0.19	1.22 ± 0.17	1.01 (active)
